Experimental findings from PubChem BioAssay (Tox21) are described below.

SMILES strings stand for the structures. Inconclusive results are not listed. Unmarked numbers belong to inactive results. Calls of active or inactive are those of the source. Calls follow the shape of the dose curve; as a rule, active = well fitted activation curve with a large enough effect in the repeat runs; inconclusive = weak or mixed curves; inactive = flat fitted curve, though single readings scatter.
% is scaled to controls: 0 for no effect and ±100 for the full control effect.

The nature of this test: A CellTox Green Cytotoxicity Assay to monitor cytotoxicity in HepG2 cells - 16 hour (AID 1224876). Also: nearly all actives have a fitted effect of over 45% in size. To be noted: CellTox Green fluorescence; series mostly up to 76.8 µM. The source says: National Center for Advancing Translational Sciences [NCATS]
NIH Chemical Genomics Center [NCGC]
U.S. Environmental Protection Agency [EPA]
National Institutes of Environmental Health Sciences [NIEHS]
National Toxicology Program [NTP]
Cell-based models are critical for drug discovery. Determining the natural cytotoxic effects resulting from test compounds is an essential research activity. A CellTox Green Cytotoxicity Assay to monitor cytotoxicity in real time of continues cell culture during 40 hours of the compound treatment was used to screen Tox21 10K library compounds in HepG2 cells. CellTox Green Cytotoxicity Assay is a nonlytic, homogeneous, biofluorescent method to measure cytotoxicity in cell culture after experimental manipulation. The assay system uses a proprietary asymmetric cyanine dye that is excluded from viable cells but preferentially stains the dead cell's DNA. […] Viable cells produce no appreciable increases in fluorescence. Therefore, the fluorescence signal produced by the binding interaction with dead cell DNA is proportional to cytotoxicity.
The mixture of HepG2 cell suspension and reagents were dispensed at 600cells/6 ul/well in 1536-well tissue culture treated black solid bottom plates using a Multidrop dispenser. After the assay plates were incubated at a 37 C/5% CO2 incubator for 5 hours, 23 nL of compounds dissolved in DMSO, positive and negative controls was transferred to the assay plate by a pintool work station. The plates were incubated at 37 C for 40 hours. The fluorescence intensity were measured at 0h, 8h, 16h, 24h, 32h and 40h time points using ViewLux plate reader during compound treatment.
Take `CCO[Si](CCCS)(OCC)OCC`: the call was inactive.
As to `C=C1CC/C=C(\C)CC[C@@H]2[C@@H]1CC2(C)C`, the molecule was classed as inactive.
Take `C=C(C)C(=O)OCC(C)(C)COC(=O)C(=C)C`: the call was inactive.
`CCCCCCCC/C=C\CCCCCCCC(=O)OCCCC`: the cytotoxicity increase was -7.79% [at 15.8 µM].
`CCCC/C=C/C=C\C=O`: the molecule was classed as inactive.
The same measure, in the same setting: then `CCCC/C=C\CCCCCCCCCC=O`, with “inactive”; and `O=C(OCC(O)CO)c1ccccc1Nc1ccnc2c(C(F)(F)F)cccc12` (stereo not given), with “inactive”.
On the same count and under the same terms, for `Cc1ccccc1C(=O)Nc1ccc(C(=O)N2CCCC(N(C)C)c3ccccc32)cc1` (stereo not given) the value was “inactive”.
Still for that read-out and setting: for `CN(CCOc1ccc(NS(C)(=O)=O)cc1)CCc1ccc(NS(C)(=O)=O)cc1` the value was “inactive”.
Turning to `CC(C)(C)c1cc(CCC(=O)NN)cc(C(C)(C)C)c1O`, the result was inactive.
Regarding `COC(=O)CCCCCCCC(=O)OC`, the call was inactive.
Same read-out and setting: for `O=C(NCC(O)CO)c1c(I)c(C(=O)NCC(O)CO)c(I)c(N(CCO)C(=O)CO)c1I` (stereo not given) the value was “inactive”; for `CC(C)C[C@H](NC(=O)CNC(=O)[C@H](Cc1ccc(O)cc1)NC(=O)[C@H](CO)NC(=O)[C@H](Cc1c[nH]c2ccccc12)NC(=O)[C@H](Cc1cnc[nH]1)NC(=O)[C@@H]1CCC(=O)N1)C(=O)N[C@@H](CCCN=C(N)N)C(=O)N1CCC[C@H]1C(=O)NCC(N)=O` (stereo in doubt), “inactive”; for `Oc1ccccc1-c1nnco1`, “inactive”.
For `CC(C)OC(=O)CCCCC(=O)OC(C)C`, the molecule was classed as inactive.
Same read-out and setting: for `Nc1cccc(O)c1` the value was “inactive”; for `CCCC(=O)C(C)=O`, “inactive”; for `NCCN1CCOCC1`, “inactive”.
The same measure, in the same setting: then `CC(=O)N[C@@H](CCC(=O)O)C(=O)O`, with “inactive”; and `Cc1ccccc1N=O`, with “inactive”; and `ClCCCl`, with “inactive”.
On the same count and under the same terms, then `CCCCCOC(=O)CCC`, with “inactive”; and `C=C(C)C(=O)OCc1ccccc1`, with “inactive”.
Turning to `COC(=O)c1ccccc1C(=O)c1ccc(OCCN2CCCCC2)cc1`, the molecule was called inactive.
For `CNS(=O)(=O)CCc1ccc2[nH]cc(C3CCN(C)CC3)c2c1`, the result was inactive.
Still for that read-out and setting: for `CCOCCOCCOCC` the value was “inactive”; for `CN(C)C(=O)CNC(=O)Cc1ccccc1`, “inactive”; for `FC(F)(F)c1ccccc1-n1ccnc1`, “inactive”.
The same measure, in the same setting: for `CCOC(=O)[C@H](CCc1ccccc1)N[C@@H](C)C(=O)N1C(=O)N(C)C[C@H]1C(=O)O` the value was “inactive”.
In the case of `O=C(OCC1(COC(=O)c2cccnc2)CCCC(COC(=O)c2cccnc2)(COC(=O)c2cccnc2)C1O)c1cccnc1`, the result was inactive.
Same read-out and setting: then `O=P(O)(O)OP(=O)(O)O`, with “inactive”.
On the same count and under the same terms, then `Cc1cc(NC(=O)C2=C(O)c3ccccc3S(=O)(=O)N2C)no1`, with “inactive”; and `CC(=O)OC(C)OC(=O)C(C)c1ccc(-c2ccccc2)c(F)c1` (stereo not given), with “inactive”; and `C=C(C)C(=O)OCCN(CC)CC`, with “inactive”.
Regarding `O=C1O[C@@H]2[C@@H](O)[C@H](O)O[C@@H]2[C@H]1O`, the result was inactive.
Consider `CCCCCCCCCCCCCC`, for which the outcome was inactive.
Turning to `CCOCCOC(=O)/C=C/c1ccc(OC)cc1`, the molecule was called inactive.
On to `C[Si](C)=O`, for which the cytotoxicity increase is -6.23% [at 6.97 µM].
Regarding `C=CCCCCCCCCCCCC`, the molecule was called inactive.
In the case of `C=CC(OCC)OCC`, the call was inactive.
